Data published in PubChem BioAssay.
The source made the active and inactive calls.

Tests used:
[1] = small molecules captured by biotinylated probe aFSTL3 – biochemical, small-molecule microarray, fluorescence 635/667, stem cell growth factor project, primary screen (AID 1064); details: higher = more signal;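 note: measures binding of the biotinylated anti-FSTL3 antibody to printed compounds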
[2] = binders from COS7 lysate, DM2A8 probe, primary screen, torsin A project, cell lysate, small-molecule microarray, fluorescence 635/667 (AID 1065); details: higher = more signal, COS7 lysate expressing mutant human TOR1A
[3] = small molecules captured by biotinylated probe aFGF2 – biochemical, small-molecule microarray, fluorescence 635/667, stem cell growth factor project, primary screen (AID 1067); details: higher = more signal;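 note: measures binding of biotinylated aFGF2 protein to printed compounds on slides; z-score merges feature fluorescence and signal-to-noise across triplicate slides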
[4] = small molecules captured by biotinylated probe aFGF10 – biochemical, small-molecule microarray, fluorescence 635/667, stem cell growth factor project, primary screen (AID 1071); details: higher = more signal;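 note: score merges 667 nm spot intensity and signal to noise from triplicate slides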
[5] = target: Neurogenic locus notch homolog protein 2 (Homo sapiens) (UniProt Q04721); test: small molecules binding Notch2 protein – biochemical, small-molecule microarray, 635 nm fluorescence, stem cell growth factors, primary screen (AID 1073); details: higher = more signal
Sequence of Neurogenic locus notch homolog protein 2 (Homo sapiens) (Q04721 whole entry, looked up, canonical isoform): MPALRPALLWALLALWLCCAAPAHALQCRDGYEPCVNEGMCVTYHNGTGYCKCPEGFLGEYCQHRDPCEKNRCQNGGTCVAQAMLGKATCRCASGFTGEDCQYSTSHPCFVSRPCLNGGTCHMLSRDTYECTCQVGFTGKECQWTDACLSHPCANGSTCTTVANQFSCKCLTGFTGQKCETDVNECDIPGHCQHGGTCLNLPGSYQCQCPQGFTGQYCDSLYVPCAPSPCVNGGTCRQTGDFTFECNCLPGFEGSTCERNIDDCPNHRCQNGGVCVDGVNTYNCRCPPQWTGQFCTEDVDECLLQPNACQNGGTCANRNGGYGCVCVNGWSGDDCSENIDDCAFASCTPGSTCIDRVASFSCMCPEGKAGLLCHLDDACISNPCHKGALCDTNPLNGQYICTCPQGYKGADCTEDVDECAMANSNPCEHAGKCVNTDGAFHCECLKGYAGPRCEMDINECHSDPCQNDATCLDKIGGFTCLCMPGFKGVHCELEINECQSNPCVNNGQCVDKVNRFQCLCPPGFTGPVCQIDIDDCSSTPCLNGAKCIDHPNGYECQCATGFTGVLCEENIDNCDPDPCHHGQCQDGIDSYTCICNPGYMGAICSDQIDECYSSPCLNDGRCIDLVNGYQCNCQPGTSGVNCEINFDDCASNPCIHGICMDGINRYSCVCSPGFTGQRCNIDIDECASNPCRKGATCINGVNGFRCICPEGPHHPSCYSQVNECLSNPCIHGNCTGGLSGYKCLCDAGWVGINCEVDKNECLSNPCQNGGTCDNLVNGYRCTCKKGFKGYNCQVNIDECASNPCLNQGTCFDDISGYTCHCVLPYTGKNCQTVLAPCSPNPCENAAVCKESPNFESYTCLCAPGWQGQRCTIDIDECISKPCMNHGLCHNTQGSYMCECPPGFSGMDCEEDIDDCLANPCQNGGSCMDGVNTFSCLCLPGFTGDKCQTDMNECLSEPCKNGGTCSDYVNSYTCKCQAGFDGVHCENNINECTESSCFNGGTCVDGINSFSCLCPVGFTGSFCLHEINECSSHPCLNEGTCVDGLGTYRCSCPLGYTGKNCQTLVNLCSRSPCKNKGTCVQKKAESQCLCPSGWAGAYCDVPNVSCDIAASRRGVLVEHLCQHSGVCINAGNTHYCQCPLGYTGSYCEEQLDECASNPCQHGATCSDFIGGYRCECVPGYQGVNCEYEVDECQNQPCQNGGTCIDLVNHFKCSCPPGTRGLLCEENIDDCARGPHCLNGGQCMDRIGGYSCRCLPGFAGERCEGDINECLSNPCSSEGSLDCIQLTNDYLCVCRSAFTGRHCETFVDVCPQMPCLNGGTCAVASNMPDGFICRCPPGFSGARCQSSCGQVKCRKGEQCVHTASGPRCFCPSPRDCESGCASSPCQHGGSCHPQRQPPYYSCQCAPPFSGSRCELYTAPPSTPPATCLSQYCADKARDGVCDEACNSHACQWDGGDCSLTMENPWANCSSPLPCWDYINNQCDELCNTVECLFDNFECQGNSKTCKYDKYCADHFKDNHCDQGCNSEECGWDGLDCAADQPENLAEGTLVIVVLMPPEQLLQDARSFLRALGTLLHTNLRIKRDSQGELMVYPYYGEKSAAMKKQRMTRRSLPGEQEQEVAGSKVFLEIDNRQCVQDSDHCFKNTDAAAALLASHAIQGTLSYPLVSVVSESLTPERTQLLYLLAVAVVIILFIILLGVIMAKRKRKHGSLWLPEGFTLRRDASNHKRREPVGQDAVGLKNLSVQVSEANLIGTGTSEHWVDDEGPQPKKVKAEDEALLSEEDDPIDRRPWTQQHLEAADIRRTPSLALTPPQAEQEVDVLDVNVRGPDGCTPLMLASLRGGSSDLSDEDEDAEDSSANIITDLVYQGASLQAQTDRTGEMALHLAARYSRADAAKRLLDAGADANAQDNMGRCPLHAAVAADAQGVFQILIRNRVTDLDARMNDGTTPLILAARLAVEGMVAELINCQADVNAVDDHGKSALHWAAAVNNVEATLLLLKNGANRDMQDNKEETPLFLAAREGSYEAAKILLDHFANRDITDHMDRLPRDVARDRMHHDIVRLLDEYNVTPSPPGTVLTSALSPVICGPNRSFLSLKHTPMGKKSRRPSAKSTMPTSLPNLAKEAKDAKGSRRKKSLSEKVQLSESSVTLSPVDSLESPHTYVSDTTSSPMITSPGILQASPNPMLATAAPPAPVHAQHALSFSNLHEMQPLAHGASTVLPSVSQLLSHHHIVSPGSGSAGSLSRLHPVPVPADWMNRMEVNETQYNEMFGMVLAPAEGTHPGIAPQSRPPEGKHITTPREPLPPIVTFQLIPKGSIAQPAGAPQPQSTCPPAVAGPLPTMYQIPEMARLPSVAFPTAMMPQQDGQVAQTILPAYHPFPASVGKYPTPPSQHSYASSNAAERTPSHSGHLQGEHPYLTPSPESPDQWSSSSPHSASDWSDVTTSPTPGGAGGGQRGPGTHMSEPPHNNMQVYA

[6] = target: Pro-neuregulin-1, membrane-bound isoform (Homo sapiens) (UniProt Q02297); test: small molecules binding neuregulin-1 protein – biochemical, small-molecule microarray, fluorescence 635/667, psychiatric disease protein project, primary screen (AID 1075); details: NRG1 binding, 635 nm fluorescence, higher = more signal;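 note: score combines 667 nm spot fluorescence with signal to noise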
[7] = system: Neuregulin-1 EGF-like domain; test: small molecules binding NRG1 EGF domain – biochemical, small-molecule microarray, 635 nm fluorescence, primary screen (AID 1081); details: higher = more signal;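 note: binding of the protein to compounds printed on small-molecule microarray slides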
[8] = FRG1 expression reporter modulators in myotubes – cell-based, C2C12 myotubes, firefly/Renilla luciferase, luminescence, FRG1 inhibition for FSHD, primary screen (AID 1084); details: FRG1 promoter luciferase, higher = more signal, called active from +8 up or from −8 down
[9] = small molecules captured by biotinylated probe aFST – biochemical, small-molecule microarray, fluorescence 635/667, stem cell growth factor project, primary screen (AID 1086); details: higher = more signal;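 note: score merges 667 nm fluorescence with signal-to-noise of each printed compound spot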
[10] = binders of probe aHhip on microarray, primary screen, stem cell growth factor project, biochemical, small-molecule microarray, fluorescence 635/667 (AID 1087); details: higher = more signal;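 note: score merges spot fluorescence at 667nm with spot signal to noise ratio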
[11] = system: PRMT1 (protein arginine N-methyltransferase 1); test: small molecules binding arginine methyltransferase PRMT1 – biochemical, small-molecule microarray, 635 nm fluorescence, primary screen (AID 1088); details: higher = more signal;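 note: binding of Prmt1 protein to compounds spotted on small-molecule microarray slides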
[12] = growth effects on S. cerevisiae YJM789 – YJM789 clinical isolate, OD600, 24 h, basal, primary screen (AID 1089); details: higher = more signal, called active from +8 up or from −8 down;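 note: growth of clinical yeast isolate S. cerevisiae YJM 789 seeded 1000 cells per well; test concentration not given here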
[13] = S. pombe growth modifiers, basal conditions – strain 972, OD600, 24 h, no modulator, primary screen (AID 1090);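 note: basal condition with compound alone and no growth modifier present; test concentration not given here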; details: S. pombe 972 growth, higher = more signal, called active from +8 up or from −8 down
[14] = budding yeast growth modifiers under rapamycin – strain BY4716, OD600, 96 h, primary screen (AID 1091); note: test concentration not given here; details: S. cerevisiae BY4716 + rapamycin, higher = more signal, called active from +8 up or from −8 down
[15] = target: Torsin-1A-interacting protein 2 (Homo sapiens) (UniProt Q8NFQ8); test: small molecules binding lysate-expressed LULL1 – cell lysate, human LULL1 lysate, 635/667 nm fluorescence, primary screen (AID 1092); details: small-molecule microarray, hLULL1 lysate binding, 635 nm fluorescence; higher = more signal;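 note: probe is lysate of COS7 cells overexpressing human LULL1; score merges per-feature 667 nm fluorescence with signal-to-noise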
[16] = optical density change of DRC41 E. coli – strain DRC41, OD650, 24 h, E. coli filamentation project, primary screen (AID 1093);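 note: MC1000 strain lacking acrAB efflux and sulA so SOS filamentation is blocked; test concentration not given here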; details: E. coli DRC41 growth, higher = more signal, called active from +8 up or from −8 down
[17] = probe aLefty2 binding to arrayed compounds – biochemical, biotinylated probe, 635/667 nm fluorescence, primary screen (AID 1094); details: small-molecule microarray, higher = more signal;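 note: score merges spot fluorescence near 667 nm with spot signal-to-noise ratio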
[18] = system: Noggin (protein binding on small-molecule microarray); test: small molecules binding Noggin protein – biochemical, 635/667 nm fluorescence, primary screen (AID 1095); details: 635 nm fluorescence, higher = more signal;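 note: score merges 667 nm feature fluorescence with signal to noise over triplicate slides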
[19] = target: Neurogenic locus notch homolog protein 3 (Homo sapiens) (UniProt Q9UM47); test: small molecules binding NOTCH3 protein – biochemical, 635/667 nm fluorescence, primary screen (AID 1096); details: small-molecule microarray, 635 nm fluorescence, higher = more signal
Sequence of Neurogenic locus notch homolog protein 3 (Homo sapiens) (Q9UM47 whole entry, looked up): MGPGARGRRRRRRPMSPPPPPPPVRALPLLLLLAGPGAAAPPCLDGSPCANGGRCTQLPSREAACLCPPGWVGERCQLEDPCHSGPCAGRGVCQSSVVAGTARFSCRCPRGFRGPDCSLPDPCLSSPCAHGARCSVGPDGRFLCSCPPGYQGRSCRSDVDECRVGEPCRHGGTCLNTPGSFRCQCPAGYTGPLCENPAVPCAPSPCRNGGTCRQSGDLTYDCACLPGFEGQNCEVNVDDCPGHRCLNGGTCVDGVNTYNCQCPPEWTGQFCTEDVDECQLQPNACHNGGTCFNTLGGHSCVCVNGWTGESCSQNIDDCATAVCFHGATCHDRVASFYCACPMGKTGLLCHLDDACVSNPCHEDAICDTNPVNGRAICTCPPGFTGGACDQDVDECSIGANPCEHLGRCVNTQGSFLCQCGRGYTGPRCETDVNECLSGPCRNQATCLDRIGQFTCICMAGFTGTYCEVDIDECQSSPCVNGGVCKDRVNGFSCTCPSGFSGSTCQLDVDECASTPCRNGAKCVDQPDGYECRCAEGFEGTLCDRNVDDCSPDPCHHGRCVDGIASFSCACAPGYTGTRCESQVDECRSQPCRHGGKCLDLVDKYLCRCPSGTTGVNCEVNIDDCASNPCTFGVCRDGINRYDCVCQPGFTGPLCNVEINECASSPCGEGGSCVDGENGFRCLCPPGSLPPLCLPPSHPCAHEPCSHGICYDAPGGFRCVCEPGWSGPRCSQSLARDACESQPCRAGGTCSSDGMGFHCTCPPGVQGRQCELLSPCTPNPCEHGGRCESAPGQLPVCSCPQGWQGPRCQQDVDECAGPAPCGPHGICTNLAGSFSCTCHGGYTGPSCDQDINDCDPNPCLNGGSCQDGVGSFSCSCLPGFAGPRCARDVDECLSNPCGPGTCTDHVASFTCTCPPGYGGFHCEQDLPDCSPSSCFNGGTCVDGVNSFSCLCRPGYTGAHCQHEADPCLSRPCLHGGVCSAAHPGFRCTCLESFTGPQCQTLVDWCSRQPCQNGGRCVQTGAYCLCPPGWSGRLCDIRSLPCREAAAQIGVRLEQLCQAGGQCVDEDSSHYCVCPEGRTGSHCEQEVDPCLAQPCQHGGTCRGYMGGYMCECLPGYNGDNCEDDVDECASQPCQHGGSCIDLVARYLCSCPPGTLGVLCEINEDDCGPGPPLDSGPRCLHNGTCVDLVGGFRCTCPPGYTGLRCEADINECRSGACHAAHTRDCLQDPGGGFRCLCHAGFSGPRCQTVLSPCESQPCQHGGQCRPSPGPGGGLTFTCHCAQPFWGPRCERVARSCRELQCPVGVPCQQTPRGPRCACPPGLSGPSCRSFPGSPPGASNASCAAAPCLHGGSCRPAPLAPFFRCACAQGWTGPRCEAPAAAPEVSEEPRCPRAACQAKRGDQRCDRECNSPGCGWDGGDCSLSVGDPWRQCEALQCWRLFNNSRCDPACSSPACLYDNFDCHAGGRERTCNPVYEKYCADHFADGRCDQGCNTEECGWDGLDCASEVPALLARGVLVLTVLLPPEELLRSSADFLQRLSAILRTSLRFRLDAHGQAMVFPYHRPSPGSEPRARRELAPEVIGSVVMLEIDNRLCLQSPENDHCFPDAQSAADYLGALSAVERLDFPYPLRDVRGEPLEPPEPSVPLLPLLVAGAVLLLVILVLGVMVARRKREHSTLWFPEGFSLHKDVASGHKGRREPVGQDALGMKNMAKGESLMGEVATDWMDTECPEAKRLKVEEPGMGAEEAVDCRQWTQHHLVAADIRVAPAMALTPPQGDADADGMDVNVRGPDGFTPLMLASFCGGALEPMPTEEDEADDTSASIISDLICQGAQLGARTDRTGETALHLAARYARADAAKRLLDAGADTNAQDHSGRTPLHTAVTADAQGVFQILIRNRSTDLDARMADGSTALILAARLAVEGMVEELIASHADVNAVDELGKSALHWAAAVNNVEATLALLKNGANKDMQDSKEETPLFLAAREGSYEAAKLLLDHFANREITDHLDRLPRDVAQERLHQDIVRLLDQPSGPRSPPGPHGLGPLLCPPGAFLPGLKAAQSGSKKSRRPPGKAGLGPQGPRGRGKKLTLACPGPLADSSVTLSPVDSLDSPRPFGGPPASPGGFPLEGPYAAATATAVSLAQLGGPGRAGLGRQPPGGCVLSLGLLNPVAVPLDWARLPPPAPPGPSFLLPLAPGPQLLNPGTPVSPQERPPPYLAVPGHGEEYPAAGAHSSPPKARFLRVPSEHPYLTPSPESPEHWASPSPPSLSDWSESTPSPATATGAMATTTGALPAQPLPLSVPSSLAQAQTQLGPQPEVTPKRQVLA

[20] = probe aEGFR binding to arrayed compounds – biochemical, biotinylated probe, 635/667 nm fluorescence, primary screen (AID 1097); details: small-molecule microarray, higher = more signal;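 note: probe is a biotinylated anti-EGFR antibody binding compounds printed on slides; score combines fluorescence near 667 nm and signal to noise of each spot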

Structure (SMILES) | composite z-score [1] | composite z-score [2] | composite z-score [3] | composite z-score [4] | composite z-score [5] | composite z-score [6] | composite z-score [7] | z-score [8] | composite z-score [9] | composite z-score [10] | composite z-score [11] | z-score [12] | z-score [13] | z-score [14] | composite z-score [15] | z-score [16] | composite z-score [17] | composite z-score [18] | composite z-score [19] | composite z-score [20]
C=CC[C@@]1(C(=O)OC)N=C(c2ccc(OCCCO)cc2)O[C@@H]1c1ccccc1CN=[N+]=[N-] | 0.0729 | 0.0269 | -0.116 | -0.438 | 0.406 | 0.482 | 1.1 | -0.484 (inactive) | 0.166 | -0.199 | 1.3 | -3.29 (inactive) | -4.42 (inactive) | 6.32 (inactive) | 1.41 | 1.21 (inactive) | 0.0427 | 0.744 | -0.159 | -0.0531
CC(C)[C@H]1COC(=O)N1C(=O)[C@H]1[C@@H](c2ccccc2)N(c2ccccc2)O[C@@H]1C | -0.385 | 0.182 | -0.204 | 0.488 | 1.14 | 0.182 | 0.974 | -0.803 (inactive) | 0.301 | -0.367 | 0.842 | -0.384 (inactive) | -2.87 (inactive) | 0.0611 (inactive) | 1.29 | 0.874 (inactive) | -0.0023 | 0.403 | 0.757 | -0.12
O[C@@H](Cc1ccccc1)[C@@H](/C=C/c1ccccc1)NCc1ccccc1Br | 0.686 | -1.36 | -0.176 | -1.09 | -1.31 | -0.803 | -0.639 | -0.926 (inactive) | -0.579 | -0.475 | -0.995 | 0.0419 (inactive) | -11.4 (active) | -1.54 (inactive) | -0.557 | 0.908 (inactive) | 0.0372 | -1.34 | -0.707 | -0.348
O=C1O[C@@H](c2ccccc2)[C@@H](c2ccccc2)N2[C@@H](c3ccc(O)cc3)[C@]3(C(=O)Nc4ccccc43)[C@@H](C(=O)NC[C@H](O)c3ccccc3)[C@H]12 | -0.263 | 0.606 | -0.141 | 0.0271 | 0.135 | 1.69 | 0.552 | -1.23 (inactive) | -0.174 | -0.12 | 0.867 | 0.3 (inactive) | 0.572 (inactive) | 1.49 (inactive) | 2.02 | 1.76 (inactive) | -0.12 | 0.753 | 0.0385 | -0.112
O=C1C2C=CC(C(O)c3ccccn3)N(Nc3ccccc3F)C2C(=O)N1c1ccccc1 (stereo not given) | -0.22 | 0.135 | -0.047 | 0.4 | 0.417 | 0.301 | 1.02 | 1.9 (inactive) | 0.19 | -0.0945 | 0.0392 | 0.839 (inactive) | 0.0161 (inactive) | -0.207 (inactive) | 1 | -0.717 (inactive) | -0.0561 | 0.0291 | -0.584 | -0.0581
CC(=O)NCCCC[C@@H]1NC(=O)[C@@H]2C[C@H](C(=O)NCCCCCC[N+](C)(C)C)[C@H](c3cccc(OCCO)c3)N2C1=O | -0.0722 | 1.23 | -0.0098 | 0.498 | 0.0496 | 1.52 | 1.35 | 3.12 (inactive) | 0.715 | -0.0296 | 1.54 | 0.801 (inactive) | 0.385 (inactive) | 1.1 (inactive) | 2.46 | -0.104 (inactive) | 0.0283 | 1.03 | 1.02 | -0.115
C=C(CCCC)/C(=C/C[C@H](OC(C)=O)c1ccc(CO)o1)c1cc(C(=O)OC)ccc1OC | -0.509 | -0.296 | -0.0333 | 0.525 | -0.0467 | 0.714 | 0.888 | -0.313 (inactive) | 0.439 | -0.0618 | 1.56 | 1.02 (inactive) | -1.01 (inactive) | -0.194 (inactive) | 1.8 | 1.05 (inactive) | -0.0371 | 1.8 | 1.09 | -0.125
COc1cc(CO)cc(I)c1O[C@H]1C=C(C(=O)NCCO)C[C@@H](N(CCc2cccc(F)c2)C(=O)CCC2CCCC2)[C@@H]1O | 0.0822 | 0.825 | 0.195 | 0.146 | 0.0011 | 1.27 | 1.29 | -4.64 (inactive) | 0.336 | 0.219 | 1.55 | 0.645 (inactive) | -6.99 (inactive) | -1.02 (inactive) | 1.7 | 0.0555 (inactive) | -0.0632 | 1.91 | 0.922 | -0.0302
COc1c(C)cc(-c2cc3c(c(-c4ccccc4)n2)[Si](C(C)C)(C(C)C)O[C@H]3c2ccccc2)cc1C | -0.409 | -0.103 | -0.103 | 0.235 | 0.234 | -0.0051 | -0.438 | 0.361 (inactive) | 0.291 | 0.0373 | 0.431 | -0.336 (inactive) | -0.253 (inactive) | 0.0998 (inactive) | 0.0055 | -1.1 (inactive) | -0.166 | 0.37 | 0.418 | -0.0359
C=C[C@H](OC)[C@@H](OC(=O)Nc1ccc(SC)cc1)c1ccc(OCCO)cc1 | 0.0168 | 0.594 | -0.0307 | 0.778 | -0.21 | 0.121 | 1.41 | 5.3 (inactive) | -0.0503 | -0.249 | 1.15 | 0.458 (inactive) | -0.339 (inactive) | 0.513 (inactive) | 2.67 | 1.15 (inactive) | -0.0478 | -0.555 | -0.179 | 0.507
